A number with no mark means an inactive call. Results filed as inconclusive are left out. The source made the active and inactive calls. Unless noted, calls follow the shape of the full dose curve.

The nature of assay [1]: Nuclear factor erythroid 2-related factor 2/antioxidant responsive element (Nrf2/ARE) small molecule agonists: qHTS cell viability counter screen in human keratinocytes (AID 1919968; active = well fitted curve in the direction sought with a large enough effect in the repeat runs; an effect the other way counts as inactive or inconclusive; also: nearly all actives have a fitted effect of over 55% in size). Put shortly: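 Cytotoxicity was multiplexed with the Nrf2/ARE luciferase assay in the same wells. Stably transfected HaCaT keratinocytes were treated with test compounds for 23 h at 37 C. Cell viability was then measured by CellTiter-Fluor fluorescence.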
For orientation: In qHTS, concentration-response curves come from the screen itself.

Assay [2] can be described thus: Nuclear factor erythroid 2-related factor 2/antioxidant responsive element (Nrf2/ARE) small molecule agonists: luciferase reporter gene qHTS assay in human keratinocytes (AID 1919969; also: nearly all actives have a fitted effect of over 35% in size). (In general: In a reporter assay the amount or activity of a reporter protein is the signal.)
The target in assay [3] is Gonadotropin-releasing hormone receptor (Homo sapiens) (UniProt P30968). Briefly: Human gonadotropin-releasing hormone receptor (GnRHR) small molecule agonists, calcium flux assay in GnRHR-HEK293 cells (AID 1920063). Also: nearly all actives have a fitted effect of over 35% in size. Put shortly: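 Agonist activity was measured as intracellular calcium flux in HEK293 cells engineered to stably express human GnRHR. After dye loading for 1 hour at 37 C, compounds in DMSO were added and fluorescence was followed for 3 minutes.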
Gonadotropin-releasing hormone receptor (Homo sapiens), sequence (P30968 whole entry, looked up): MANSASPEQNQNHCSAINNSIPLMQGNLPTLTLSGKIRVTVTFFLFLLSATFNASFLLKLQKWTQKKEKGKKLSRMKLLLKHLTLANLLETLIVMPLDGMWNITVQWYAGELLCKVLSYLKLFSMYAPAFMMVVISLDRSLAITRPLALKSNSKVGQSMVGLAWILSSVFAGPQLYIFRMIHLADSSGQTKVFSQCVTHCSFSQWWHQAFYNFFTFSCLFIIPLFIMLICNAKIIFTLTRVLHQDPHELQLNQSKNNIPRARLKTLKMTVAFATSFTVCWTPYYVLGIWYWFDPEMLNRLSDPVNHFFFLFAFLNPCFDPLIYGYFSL

The target in assay [4] is KiSS-1 receptor (Homo sapiens) (UniProt Q969F8). Briefly: Human kisspeptin (KISS1R) small molecule agonists, calcium flux assay in KISS1R-HEK293 cells (AID 1920064; active = well fitted curve in the direction sought with a large enough effect in the repeat runs; an effect the other way counts as inactive or inconclusive). The gist of the method: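 Agonist activity is monitored as intracellular calcium rise in engineered HEK293 cells carrying human KISS1R. Cells are dye-loaded for 1 h at 37 C before compound addition, and fluorescence is recorded for 3 min.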
KiSS-1 receptor (Homo sapiens), sequence (Q969F8 whole entry, looked up): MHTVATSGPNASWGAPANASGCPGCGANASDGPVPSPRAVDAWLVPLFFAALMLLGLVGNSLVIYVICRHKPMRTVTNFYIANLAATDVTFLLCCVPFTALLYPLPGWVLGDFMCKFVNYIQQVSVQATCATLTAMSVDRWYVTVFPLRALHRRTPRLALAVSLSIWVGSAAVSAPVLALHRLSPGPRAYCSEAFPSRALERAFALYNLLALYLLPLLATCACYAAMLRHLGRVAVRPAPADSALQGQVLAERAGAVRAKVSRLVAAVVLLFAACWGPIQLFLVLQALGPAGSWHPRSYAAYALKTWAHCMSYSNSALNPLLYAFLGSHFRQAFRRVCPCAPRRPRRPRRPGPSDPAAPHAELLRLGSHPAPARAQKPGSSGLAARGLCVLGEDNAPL
On the technique in general: Calcium assays in cells follow changes in intracellular calcium, usually with a dye or a luminescent sensor.

A short description of assay [5]: p53 small molecule agonists, cell-based qHTS assay with human liver microsomes (AID 1963577). Put shortly: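 Fluorescence of the beta-lactamase reporter in p53RE-bla cells, detected with LiveBLAzer substrate (2 h, room temperature, dark), served as the read-out after 16 h compound exposure at 37 C with human liver microsomes and NADPH, each 0.5 mg/mL final.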
Assay [6] in a line: p53 small molecule agonists, cell-based qHTS assay with rat liver microsomes (AID 1963578). The gist of the method: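 Cells carrying a p53 response element–beta-lactamase reporter were plated and rested 5 h, then dosed with compound in DMSO plus rat liver microsomes and NADPH, each at 0.5 mg/mL final. After 16 h at 37 C, LiveBLAzer substrate was added for 2 h.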
A short description of assay [7]: p53 small molecule agonists, cell-based qHTS assay with human liver microsomes: qHTS cell viability counter screen (AID 1963579). Also: nearly all actives have a fitted effect of over 45% in size. Put shortly:
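Cytotoxicity counter screen: p53RE-bla, 4,000 cells/well; 5 h settle, 37 C/5% CO2; cpd + HLM 0.5 mg/mL + NADPH 0.5 mg/mL (final); 16 h, 37 C; CellTiter-Glo, 30 min RT, luminescence.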

A short description of assay [8]: p53 small molecule agonists, cell-based qHTS assay with rat liver microsomes: qHTS cell viability counter screen (AID 1963580). Also: nearly all actives have a fitted effect of over 45% in size. The gist of the method:
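Counter screen for cytotoxicity under metabolic activation: rat liver microsomes and NADPH, 0.5 mg/mL final each, added with compounds to p53RE-bla HCT-116 cells; 16 h at 37 C, then ATP luminescence read.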

Assay [9] can be described thus: p53 small molecule agonists, cell-based qHTS assay: qHTS cell viability counter screen (AID 1963581). Also: nearly all actives have a fitted effect of over 45% in size. Put shortly:
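Viability was counter-screened in parallel with the p53 agonist reporter by measuring intracellular ATP luminescence in the same HCT-116 p53RE-bla wells after 16 h compound treatment at 37 C.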

Assay [10] is described as follows: p53 small molecule agonists, cell-based qHTS assay (AID 1963582; active = well fitted activation curve with a large enough effect in the signal ratio in the repeat runs, not every such curve was filed as active; the % refers to the signal ratio). Put shortly: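 Cells carrying a p53-responsive bla reporter are treated with test compounds for 16 h at 37 C; beta-lactamase activity is then detected with LiveBLAzer B/G FRET substrate after 2 h at room temperature.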
The target in assay [11] is 5-hydroxytryptamine receptor 2A (Homo sapiens) (UniProt P28223). Briefly: 5-hydroxytryptamine receptor 2A (HTR2A) small molecule agonists, cell-based qHTS assay (AID 1963587). Also: nearly all actives have a fitted effect of over 30% in size. Put shortly:
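HTR2A-CHO cells, plated 18 h at 37 C/5% CO2, dye-loaded 1 h at 37 C; compounds in DMSO added by pin tool (agonist mode). Intracellular calcium flux read as kinetic fluorescence on FDSS over 2 min at 1 s intervals.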

Assay [12] deals with Muscarinic acetylcholine receptor M1 (Homo sapiens) (UniProt P11229). Briefly: Cholinergic receptor muscarinic 1 (CHRM1) small molecule antagonists, cell-based qHTS assay (AID 1963588). Also: nearly all actives have a fitted effect of over 40% in size. The gist of the method: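 Compounds were tested at 15 concentrations in three independent runs. Dye-loaded CHRM1-CHO cells were exposed 5 min at room temperature before stimulation by acetylcholine added at 50nM. Intracellular calcium was read kinetically on FDSS for 3 min.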
Muscarinic acetylcholine receptor M1 (Homo sapiens), sequence (P11229 whole entry, looked up): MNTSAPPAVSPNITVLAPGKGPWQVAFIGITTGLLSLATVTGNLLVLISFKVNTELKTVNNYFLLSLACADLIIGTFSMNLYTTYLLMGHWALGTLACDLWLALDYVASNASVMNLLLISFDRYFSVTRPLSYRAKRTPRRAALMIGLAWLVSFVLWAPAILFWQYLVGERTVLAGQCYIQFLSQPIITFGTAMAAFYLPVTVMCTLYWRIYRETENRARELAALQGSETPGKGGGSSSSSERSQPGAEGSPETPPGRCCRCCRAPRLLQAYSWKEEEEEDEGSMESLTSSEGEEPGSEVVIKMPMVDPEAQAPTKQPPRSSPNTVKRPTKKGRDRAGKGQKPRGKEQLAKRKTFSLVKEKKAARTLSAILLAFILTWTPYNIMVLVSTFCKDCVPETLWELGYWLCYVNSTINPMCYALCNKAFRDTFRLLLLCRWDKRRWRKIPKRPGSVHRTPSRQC

Assay [13] has the same target. Briefly: Cholinergic receptor muscarinic 1 (CHRM1) small molecule agonists, cell-based qHTS assay (AID 1963589). Also: nearly all actives have a fitted effect of over 35% in size. The gist of the method:
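Cells were plated and incubated 18 h at 37 C/5% CO2, loaded with calcium dye for 1 h at 37 C, then treated with compounds in DMSO. Fluorescence was recorded kinetically at 1 sec intervals.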

Assay [14] in a line: cAMP Responsive Elements (CRE) small molecule agonists, cell-based qHTS assay (AID 1963590). Put shortly: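 Cells carrying a CRE-driven beta-lactamase reporter (HEK 293T) are seeded, incubated overnight (18 h), and treated with test compounds for 3 h at 37 C; reporter activity is then detected with a FRET substrate after 2 h at room temperature.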
Assay [15] is described as follows: cAMP Responsive Elements (CRE) small molecule antagonists, cell-based qHTS assay (AID 1963591; active = well fitted inhibition curve with a large enough effect in the signal ratio in the repeat runs, not every such curve was filed as active; the % refers to the signal ratio). The gist of the method:
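Cells (CRE-bla HEK 293T, DMEM with 10% dialyzed FBS and 25 mM HEPES) are seeded and incubated 18 h. Compounds are added with NKH477 agonist at 0.25 uM final for 3 h, then FRET substrate for 2 h.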

The target in assay [16] is Beta-2 adrenergic receptor (Homo sapiens) (UniProt P07550). Briefly: Adrenergic beta2 receptor (ADRB2) small molecule antagonists, cell-based qHTS assay (AID 1963592). Also: series mostly up to about 92 µM; nearly all actives have a fitted effect of over 50% in size. The gist of the method:
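Assay format: CHO-ADRB2 cells, 18-20hr seeding at 37C/5% CO2, then compound plus 1nM isoproterenol agonist mix for 0.5hr RT. Homogeneous time-resolved fluorescence cAMP detection after 1hr, expressed as 665/615 nm ratio.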

For assay [17] the target is unchanged. Briefly: Adrenergic beta2 receptor (ADRB2) small molecule agonists, cell-based qHTS assay (AID 1963593).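 Also: CHO cells stably overexpressing human ADRB2.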 Put shortly: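 CHO cells stably over-expressing ADRB2 were plated overnight at 37C, then dosed with compounds plus a stimulation mix containing 100uM IBMX and 25uM Ro-20-1724 for 0.5hr at room temperature. cAMP was measured by HTRF competition, 1hr.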
The target in assay [18] is D(2) dopamine receptor (Homo sapiens) (UniProt P14416). Briefly: Dopamine D2 receptor (DRD2) small molecule antagonists, cell-based qHTS assay (AID 1963595; active = well fitted inhibition curve with a large enough effect in the signal ratio in the repeat runs, with a control signal flat; the % refers to the signal ratio). Put shortly: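 Cells were plated and grown for 24 h at 37 °C. Ro20-1724 (0.1 mM final) went in first, then compound for 10 min. NKH477 (200 nM) with quinpirole (12 nM) followed for 30 min at RT, then HTRF detection reagents for 1 h.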
D(2) dopamine receptor (Homo sapiens), sequence (P14416 whole entry, looked up): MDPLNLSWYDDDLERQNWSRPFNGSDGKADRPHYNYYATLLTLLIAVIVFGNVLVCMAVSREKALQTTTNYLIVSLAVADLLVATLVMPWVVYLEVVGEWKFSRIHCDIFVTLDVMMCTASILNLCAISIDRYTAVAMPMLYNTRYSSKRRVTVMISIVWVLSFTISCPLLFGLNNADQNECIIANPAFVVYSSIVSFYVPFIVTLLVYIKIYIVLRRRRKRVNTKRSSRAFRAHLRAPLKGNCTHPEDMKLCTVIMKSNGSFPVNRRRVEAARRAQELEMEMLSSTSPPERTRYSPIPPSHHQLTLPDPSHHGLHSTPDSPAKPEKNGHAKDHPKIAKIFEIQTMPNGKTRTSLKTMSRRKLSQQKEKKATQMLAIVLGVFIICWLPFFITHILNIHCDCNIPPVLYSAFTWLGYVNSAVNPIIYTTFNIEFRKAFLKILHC

For assay [19], the target named is 5-hydroxytryptamine receptor 2A (Homo sapiens) (UniProt P28223). Briefly: 5-hydroxytryptamine receptor 2A (HTR2A) small molecule antagonists, cell-based qHTS assay (AID 1963586). Also: nearly all actives have a fitted effect of over 45% in size. Also: potency is read from the fitted curve at half-maximal effect. Put shortly: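 CHO cells stably expressing human HTR2A were plated for 18 h at 37 C, then loaded with calcium dye for 1 h. Compounds were preincubated 5 min at room temperature before DOI (4 nM solution) was added. Kinetic fluorescence was read for 3 min.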
5-hydroxytryptamine receptor 2A (Homo sapiens), sequence (P28223 whole entry, looked up): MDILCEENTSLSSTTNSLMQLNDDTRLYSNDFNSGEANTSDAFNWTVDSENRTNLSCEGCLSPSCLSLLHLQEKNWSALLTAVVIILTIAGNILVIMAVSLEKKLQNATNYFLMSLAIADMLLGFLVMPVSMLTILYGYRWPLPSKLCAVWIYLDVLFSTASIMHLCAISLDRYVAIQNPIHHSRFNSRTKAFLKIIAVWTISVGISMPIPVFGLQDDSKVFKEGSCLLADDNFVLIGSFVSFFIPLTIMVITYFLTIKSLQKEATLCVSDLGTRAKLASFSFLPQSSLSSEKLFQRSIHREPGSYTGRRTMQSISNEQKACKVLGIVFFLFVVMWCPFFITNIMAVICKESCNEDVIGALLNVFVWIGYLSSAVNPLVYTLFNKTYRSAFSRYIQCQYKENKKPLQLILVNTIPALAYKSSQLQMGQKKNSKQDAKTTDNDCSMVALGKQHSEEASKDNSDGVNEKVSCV

Assay [20] deals with D(2) dopamine receptor (Homo sapiens) (UniProt P14416). Briefly: Dopamine D2 receptor (DRD2) small molecule agonists, cell-based qHTS assay (AID 1963594). Also: nearly all actives have a fitted effect of over 35% in size. Put shortly:
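HEK293 cells stably expressing DRD2 were cultured 24 h at 37 C, then given Ro20-1724 (0.1 mM final) and compounds for 10 min at room temperature. NKH477 (200nM) was then added for 30 min. cAMP was read by HTRF.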
% is scaled to controls: 0 for no effect and ±100 for the full control effect.

Beta-2 adrenergic receptor (Homo sapiens), sequence (P07550 whole entry, looked up): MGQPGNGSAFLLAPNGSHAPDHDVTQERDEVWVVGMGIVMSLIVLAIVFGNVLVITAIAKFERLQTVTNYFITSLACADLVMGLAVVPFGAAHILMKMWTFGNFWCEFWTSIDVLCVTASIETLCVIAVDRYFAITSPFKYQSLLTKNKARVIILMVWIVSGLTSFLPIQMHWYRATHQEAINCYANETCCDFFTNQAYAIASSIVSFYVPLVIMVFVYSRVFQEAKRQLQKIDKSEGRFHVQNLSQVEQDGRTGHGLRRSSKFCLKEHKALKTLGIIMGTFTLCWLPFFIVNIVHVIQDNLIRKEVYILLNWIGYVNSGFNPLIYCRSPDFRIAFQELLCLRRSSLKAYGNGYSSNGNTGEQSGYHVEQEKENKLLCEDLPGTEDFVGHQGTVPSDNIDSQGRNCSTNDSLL

`CCOC(=O)CC(=O)c1cc(F)c(Cl)nc1Cl`: the Potency entry in assay [1], in [2], in [3], in assay [5], in assay [6] and in [7] was “inactive” in each case. Further, the Potency entry in assay [8], in [9], in [10], in assay [11], in [12] and in [13] was “inactive” in each case. Also, the Potency entry in [14], in [15], in assay [16], in assay [17] and in assay [18] was “inactive” throughout. For the same compound, the outcome in assay [4] was inactive.

Turning to `NC(Cc1ccc(Cl)cc1)C(=O)O` (stereo not given), the activity change, negative = cytotoxicity is -10.3% [at 0.349 µM] in assay [1], -1.01% [at 0.249 µM] in assay [7], -0.306% [at 0.249 µM] in assay [8] and 8.87% [at 0.249 µM] in assay [9]. Further, in assay [2], the activity, positive = activation is -1.51% [at 0.349 µM]. In addition, in [3], the activity change was -0.23% [at 0.217 µM, hits give high values]. Besides, the activation in [4] is -1.07% [at 0.29 µM]; in assay [5], 1.9% [at 0.249 µM]; in assay [6], 0.185% [at 0.249 µM]; in [10], -0.216% [at 0.249 µM]; in [11] it was 0.604% [at 0.292 µM]; in assay [13] it was -0.299% [at 0.29 µM]. In addition, the activation in [14] is -0.737% [at 0.349 µM]; in assay [20] it was 0.127% [at 0.349 µM]. In addition, the activity, negative = inhibition was -30.9% [at 0.233 µM] in [19] and 9.51% [at 0.232 µM] in [12]. The figures for the activity change, negative = inhibition in assay [15], in [16] and in assay [18] were 2.88% [at 0.349 µM], -0.117% [at 0.349 µM] and 0.383% [at 0.348 µM], respectively.

Regarding `Cn1c(N)c(N=O)c(=O)n(C)c1=O`, the Potency entry in [1], in assay [2], in assay [3], in assay [5], in assay [6] and in [7] was “inactive” each time. In addition, the Potency entry in [8], in assay [9], in assay [10], in assay [19], in assay [11] and in [12] was “inactive” each time. Moreover, the Potency entry in [13], in [15], in [16], in assay [20] and in assay [18] was “inactive” each time. Besides, the result in assay [4] was inactive.

In the case of `COC(=O)C1=C(C)NC(C)=C(C(=O)OCCN2CCN(C(c3ccccc3)c3ccccc3)CC2)C1c1cccc([N+](=O)[O-])c1` (stereo not given), the Potency result in assay [1], in [2], in [3], in assay [5], in assay [6] and in assay [7] was “inactive” each time. Besides, the Potency result in assay [8], in assay [9], in [11], in assay [12], in assay [13] and in assay [15] was “inactive” throughout. In addition, the Potency result in assay [16], in assay [17] and in [18] was “inactive” each time. Further, in assay [4], the outcome was inactive. The Potency in assay [19] is 8.18 µM (active).

`CC[N+](C)(CC)CCOC(=O)C(O)(c1ccccc1)C1CCCCC1` (stereo not given): the Potency result in assay [1], in [2], in [3], in assay [5], in [6] and in assay [7] was “inactive” in each case. For the same compound, the Potency entry in assay [8], in assay [9], in [19], in [11], in assay [12] and in assay [13] was “inactive” each time. In addition, the Potency entry in [15], in assay [16], in assay [20] and in [18] was “inactive” each time. Besides, in assay [4], the result was inactive.

`Oc1c(I)cc(I)c2cccnc12`: the Potency result in assay [1], in assay [2], in assay [3], in assay [5], in assay [6] and in [7] was “inactive” in each case. The Potency result in assay [8], in [9], in assay [10], in assay [14], in assay [15] and in assay [16] was “inactive” throughout. The Potency entry in assay [20] and in [18] was “inactive” each time. In assay [4], the outcome was inactive.

For the compound `CCC(C)COC(=O)CC(C)C` (stereo not given), the Potency entry in [1], in assay [2], in assay [3], in assay [5], in [6] and in [7] was “inactive” throughout. Moreover, the Potency entry in assay [8], in assay [9], in assay [19], in assay [11], in assay [12] and in assay [13] was “inactive” throughout. The Potency entry in assay [16], in assay [20] and in assay [18] was “inactive” in each case. Besides, the outcome in assay [4] was inactive.
